A selection: hits, their analogues and other compounds. The true share with any hit is near 3.2%.
GLP-1R inv ag: acts as inverse agonist at human GLP-1 receptor; HEK293 GLP-1R CRE-luciferase, luminescence, 24 h; GLP-1R form is constitutively active; hit rate 1.6% among 410,000; Potency, µM (series often up to 38.3 µM), inactives show top-dose activity change, negative = inhibition, usual class: inhibitors; note: % is set by controls: 0 for no effect and ±100 for the full control effect; nearly all actives have a fitted effect of over 55% in size
Target sequence (P43220 whole entry, looked up): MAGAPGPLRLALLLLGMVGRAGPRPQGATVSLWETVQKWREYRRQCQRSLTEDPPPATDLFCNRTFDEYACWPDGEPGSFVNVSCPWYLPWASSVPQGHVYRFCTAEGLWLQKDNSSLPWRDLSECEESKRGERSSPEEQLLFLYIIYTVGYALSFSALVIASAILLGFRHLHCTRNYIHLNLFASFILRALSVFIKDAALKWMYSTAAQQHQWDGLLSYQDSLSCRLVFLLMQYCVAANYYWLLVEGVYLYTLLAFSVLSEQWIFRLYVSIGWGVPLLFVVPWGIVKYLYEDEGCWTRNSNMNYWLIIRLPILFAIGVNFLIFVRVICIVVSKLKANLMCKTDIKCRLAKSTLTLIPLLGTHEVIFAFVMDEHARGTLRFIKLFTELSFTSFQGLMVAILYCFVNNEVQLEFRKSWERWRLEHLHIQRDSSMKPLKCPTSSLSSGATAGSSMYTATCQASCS
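Using stably transfected HEK293 (constitutively active GLP-1R, cAMP-luciferase reporter), compounds were incubated 24 hr and luciferase measured by luminescence.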
ClpP mod: qHTS Assay for Activators of ClpP; ATP-dependent Clp protease proteolytic subunit (Bacillus subtilis (strain 168)), P80244; purified B. subtilis ClpP, FRET peptide cleavage, 20 min; Potency, µM (doses to about 57.5 µM), for inactives: at the highest dose activity change, negative = active; hit rate 1.9% among 340,000; AID 651965, 2013; active = well fitted falling curve with a large enough effect; inconclusive = small, poorly fitted or top-dose-only effect; inactive = no such curve, though single readings can be large or run the other way; note: the source files actives as falling curves though it sought activators and does not explain the sign; nearly all actives have a fitted effect of over 65% in size
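Buffer: 100 mM Tris/HCl pH8, 100 mM KCl, 0.05% low protease BSA, 2.5% glycerol, 0.01% Tween-20. ClpP 10 microg/mL final; 20 min RT; delta FRET normalized to ADEP and DMSO controls.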
GLP-1R agonist: activates the human GLP-1 receptor; P43220; hit rate 0.007% among 380,000; HEK293 GLP-1R CRE-luciferase, luminescence, 4-6 h; cells express a hypersensitive GLP-1R form; Potency, µM (doses to about 45.6 µM), for inactives: at the top dose activation, hits mostly activators; note: % of control where 0% means no effect
HEK293 tox: cytotoxicity in counter-screen for GLP-1R inverse agonists | Potency, µM (titrated, usually from 38.3 µM), for inactives: at the highest dose activity change, negative = inhibition, hits mostly inhibitors | HEK293 cAMP-luciferase reporter cells, luminescence, 24 h | hit rate 0.13% among 410,000 | AID 624418;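 note: loss of luciferase light is scored as toxicity; % is set by controls: 0 for no effect and ±100 for the full control effect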
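To flag toxic compounds, the library was rerun on cells for 24 hr at 37 deg C and 5% CO2. Viability-linked luminescence was captured 12 min after adding luciferase detection reagent.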
Numbers without * were called inactive; ? = inconclusive; . = not tested or not shown. Unless noted, calls come from the whole dose curve; as a rule, active = well fitted curve in the direction sought with a large enough effect; inconclusive = small, poorly fitted or top-dose-only effect, or another doubt; inactive = no such curve, though single readings can be large; an effect the other way counts as inactive or inconclusive. Potency is the fitted concentration of half-maximal effect.

SMILES	GLP-1R inv ag	ClpP mod	GLP-1R agonist	HEK293 tox
O=C(C/C=N\O)Nc1ccc(Oc2ccccc2)cc1	-11%	.	9%	-1%
O=S(=O)(c1ccccc1)c1nc(-c2cccs2)oc1SCc1ccccc1F	29%	-6%	.	1%
CN(C)CC/C=C1\c2ccccc2COc2ccccc21	10µM*	0%	-1%	-10%
CNC(=O)c1cc(C(=O)c2ccc(Cl)cc2)c[nH]1	40%	.	30%	-5%
CCOC(=O)c1c(C)nc2c(c(SC)nn2-c2ccccc2)c1N	6%	25µM*	13%	59%
CC(=O)NC(Cc1cccc(F)c1)C(=O)NC1CCN(c2ncccc2[N+](=O)[O-])CC1 (centres undefined)	4%	-1%	2%	2%
O=C(NCCCn1ccnc1)Nc1cccc2ccccc12	4%	32µM*	-4%	8%
Cc1ccc(-c2nnc(SCc3ccccc3C#N)o2)cc1	15%	0%	4%	1%
COc1cc(-c2noc(-c3cccs3)n2)cc(OC)c1OC	24%	2%	6%	-7%
Cc1ccc2cc(CN(CCCN3CCOCC3)C(=O)NC3CCCCC3)c(=O)[nH]c2c1C	?	28µM*	12%	-12%
COc1ccc(CCNc2cc(C)nc3c(-c4ccccc4)cnn23)cc1OC	?	28µM*	5%	2%
CSC(=S)N/N=C/c1ccc(N(C)C)cc1	-10%	.	3%	-21%
CC1=C(C(=O)N2CCN(c3ccccc3)CC2)C2(CCCCC2)OC1=O	7%	0%	.	1%
Cc1ccc(S(=O)(=O)N2c3cc(C)ccc3OCC2C(C)(C)C)cc1 (centres undefined)	5µM*	-1%	-11%	?
COc1ccc(OC)c(/C=N/NC(=O)c2csc3ccccc23)c1	-4%	32µM*	19%	-6%
CCOc1ccc(OCC(O)CNC2CCN(Cc3ccccc3)CC2)cc1 (centres undefined)	?	-5%	-23%	-7%
Cc1ccccc1CCNC(=O)c1ccc2c(c1)c(C)c(C)n2Cc1ccccc1	10µM*	32µM*	.	4%
Cc1ccc(NC(=O)C2(NC(=O)c3cccc(N4C(=O)CSC4c4ccccc4)c3)CCCCC2)cc1 (centres undefined)	6.3µM*	-1%	-10%	3%
Cc1cc(C)c(C#N)c(N2CCN(c3ccccc3)CC2)n1	?	-16%	20%	-34%
Cc1cccc(C2=NN(c3ccccc3)[C@H](CO)[C@H]2c2ccc(Cl)cc2)c1	10µM*	5%	-4%	193%
COc1ccc2[nH]c(=O)c(CN(C(C)=O)c3cccc(C)c3)cc2c1	6%	35µM*	4%	-1%
c1ccc(-c2cc(-c3nnco3)c3ccccc3n2)nc1	10%	.	6%	2%
O=C(CSc1nc(=O)[nH]c2c1CCCC2)NCc1ccc(F)cc1	11%	-2%	.	0%
CC(C)(C)C1CCc2c(sc(NC(=O)c3ccncc3)c2C(=O)Nc2ccccc2Cl)C1 (centres undefined)	-7%	-2%	.	7%
CCNc1ccc(C(=O)O)cc1N	-28%	25µM*	-18%	-2%
SMILES	GLP-1R inv ag	ClpP mod	GLP-1R agonist	HEK293 tox
Cc1ccccc1-c1nc(C#N)c(N2CCC(C)CC2)o1	?	4%	20%	17%
COc1ccc(C)cc1NC(=O)CSc1nc(=O)n(Cc2cccnc2)c2c1CCC2	12%	-3%	.	-5%
CC1(C)Cc2c(cnn2-c2ccccc2)-c2c1c1ccccc1n2CC(O)CCl (centres undefined)	?	22µM*	-6%	1%
Cc1ccc2oc(=O)c3cc(C(=O)N4CCN(c5ccccc5F)CC4)sc3c2c1	-16%	-4%	-2%	-29%
CCn1c(-c2csc(-c3ccc(Cl)cc3)n2)n[nH]c1=S	6%	-3%	-15%	5%
CCCCOc1ccc(CSC2=NCCN2)cc1[N+](=O)[O-]	10µM*	-1%	-6%	?
O=C(Nc1ccc2oc(-c3cccc4ccccc34)nc2c1)c1ncn[nH]1	64%	32µM*	-5%	-14%
O=C(CCCc1nc(-c2ccccc2)no1)Nc1cc(C(F)(F)F)cc(C(F)(F)F)c1	?	-1%	.	-13%
Cc1ccc(/C=C/c2ccc(=O)n(Cc3ccccc3Cl)n2)cc1	10%	28µM*	-8%	4%

Bioassay records deposited in PubChem BioAssay by National Center for Advancing Translational Sciences (NCATS).
